{
  "source": "PubChem BioAssay AID555",
  "about": "(SRMLSC, 2006)",
  "system": "mevalonate kinase [Streptococcus pneumoniae D39]",
  "experiment": "S. pneumoniae MK inhibitors, primary screen, biochemical, PK/LDH-coupled NADH absorbance (AID 555)",
  "conditions": "purified MK, PK/LDH-coupled NADH absorbance 340 nm, at 10 µM, stronger effect = higher value",
  "key": {"[1]": {"conditions": "measured here: pilot screen replicates"}},
  "note": "The whole screen tested about 65,000 compounds, of which about 320 (0.49%) were called active. The sample holds actives, similar compounds and a random draw of the others, so the mix is not that of the screen.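 Rule for the calls: active = ranked among the strongest by inhibition in the single 10 µM screen, a fixed top-ranked set picked for dose follow-up; inactive = the rest, inconclusive results apart.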",
  "data": [
    {"smiles": "COc1ccc(CN2CCN(c3ccccc3F)CC2)c(OC)c1", "values": [
      {"measurement": "inhibition", "value": "43% (active)"},
      {"measurement": "inhibition", "setting": "[1]", "value": 1.5, "unit": "%"}
    ]},
    {"smiles": "CC(C)c1ccc(O)c(CN2CCN(c3ccccc3)CC2)c1", "values": [
      {"measurement": "inhibition", "value": "0% (inactive)"}
    ]},
    {"smiles": "CCN1CCN(C(=O)Cc2coc3cc(C)cc(C)c23)CC1", "values": [
      {"measurement": "inhibition", "value": "5% (inactive)"}
    ]},
    {"smiles": "COc1ccccc1CN1CCN(C(=O)Cc2ccccc2)CC1", "values": [
      {"measurement": "inhibition", "value": "53% (active)"},
      {"measurement": "inhibition", "setting": "[1]", "value": 0, "unit": "%"}
    ]},
    {"smiles": "CC(=NCC1CCCO1)c1c(O)n(-c2ccccc2)c(=O)[nH]c1=O", "note": "(configuration not stated)", "values": [
      {"measurement": "inhibition", "value": "4% (inactive)"}
    ]},
    {"smiles": "CCOC(=O)c1c(-c2ccccc2)oc2ccc(OC(=O)N(C)C)cc12", "values": [
      {"measurement": "inhibition", "value": "0% (inactive)"}
    ]},
    {"smiles": "COC(=O)COc1cc(C)cc2oc(=O)c3c(c12)CCCC3", "values": [
      {"measurement": "inhibition", "value": "6% (inactive)"}
    ]},
    {"smiles": "CN1CCN(Cc2ccccc2C(F)(F)F)CC1", "values": [
      {"measurement": "inhibition", "value": "6% (inactive)"}
    ]},
    {"smiles": "CCC(=NCc1ccco1)c1c(O)n(Cc2ccccc2)c(=O)[nH]c1=O", "values": [
      {"measurement": "inhibition", "value": "12% (inactive)"}
    ]},
    {"smiles": "Fc1cccc(F)c1CN1CCN(Cc2c(F)cccc2F)CC1", "values": [
      {"measurement": "inhibition", "value": "2% (inactive)"}
    ]}
  ]
}
